Laboratory results: PubChem BioAssay (NCI)
The panel holds about 83,000 compounds, 20% with a hit somewhere; the sample as a whole holds those more often.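 Growth was measured after 48 h exposure to one concentration of compound in 96-well plates. Values under 10 count as active.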 Values without a mark were called inactive. The source made the active and inactive calls.

Legend:
Assay in all cases: NCI-60 one-dose screen, 48 h (100 = growth as untreated, 0 = no growth, -100 = all killed)
Details in all cases: 10 µM
SK-MEL-2 melanoma = test system: SK-MEL-2 melanoma
EKVX NSCLC = test system: EKVX NSCLC
SN12C renal = test system: SN12C renal
UO-31 renal = test system: UO-31 renal
TK-10 renal = test system: TK-10 renal
ACHN renal = test system: ACHN renal
CAKI-1 renal = test system: CAKI-1 renal
A498 renal = test system: A498 renal
MOLT-4 leukemia = test system: MOLT-4 leukemia
RPMI-8226 leukemia = test system: RPMI-8226 leukemia
OVCAR-8 ovarian = test system: OVCAR-8 ovarian
OVCAR-5 ovarian = test system: OVCAR-5 ovarian
OVCAR-4 ovarian = test system: OVCAR-4 ovarian
SK-OV-3 ovarian = test system: SK-OV-3 ovarian
IGROV1 ovarian = test system: IGROV1 ovarian
NCI/ADR-RES ovarian = test system: NCI/ADR-RES ovarian
OVCAR-3 ovarian = test system: OVCAR-3 ovarian
HS 578T breast = test system: HS 578T breast
CCRF-CEM leukemia = test system: CCRF-CEM leukemia
SR leukemia = test system: SR leukemia

SMILES	growth (SK-MEL-2 melanoma)	growth (EKVX NSCLC) [%]	growth (SN12C renal) [%]	growth (UO-31 renal)	growth (TK-10 renal)	growth (ACHN renal)	growth (CAKI-1 renal)	growth (A498 renal)	growth (MOLT-4 leukemia)	growth (RPMI-8226 leukemia)	growth (OVCAR-8 ovarian)	growth (OVCAR-5 ovarian) [%]	growth (OVCAR-4 ovarian)	growth (SK-OV-3 ovarian)	growth (IGROV1 ovarian)	growth (NCI/ADR-RES ovarian)	growth (OVCAR-3 ovarian)	growth (HS 578T breast) [%]	growth (CCRF-CEM leukemia) [%]	growth (SR leukemia) [%]
N#Cc1c(N)nc(-c2cc(F)cc(C(F)(F)F)c2)nc1-c1ccccc1F	90.4%	38.6	24.9	33.3%	38.1%	2.03% (active)	78.1%	5.56% (active)	50.1%	70.9%	35.8%	61.1	5.1% (active)	46.6%	38.6%	49.3%	–	–	–	–
CN(C)c1ccc(/C=N/NC(=O)c2cccc3ccccc23)c(Cl)c1	28%	45.2	42.9	57.5%	63.8%	51.2%	48.5%	-3.25% (active)	15.5%	7.96% (active)	36.5%	58.1	50.9%	16.9%	46.1%	-9.37% (active)	-17.4% (active)	42.2	–	–
COc1cccc(CNc2cccc3cn[nH]c23)c1O	103%	79.9	91	60.1%	92.4%	98.7%	85.9%	–	98%	100%	96.5%	106	80.7%	101%	88.8%	105%	100%	–	101	103
CCCCN(CCCC)C(=O)[C@H](CC)[C@@H]1CC[C@@H](C)[C@@H]([C@H](C)[C@@H](O)[C@@H](C)C(=O)[C@H](CC)C2O[C@]3(C=CC(=O)[C@]4(CC[C@@](C)([C@H]5CC[C@](O)(CC)[C@H](C)O5)O4)O3)[C@H](C)C[C@@H]2C)O1 (stereo partly drawn)	26.2%	27.7	28.7	13.4%	42.6%	13.7%	21.6%	41%	39.4%	–	34.7%	39.4	42.7%	51.9%	59.3%	78.2%	31.5%	43.1	–	75.1
NC(CSC(c1ccccc1)(c1ccccc1)c1cccc2ccccc12)C(=O)O (stereo not drawn)	98.6%	88	82.7	84.3%	115%	97.4%	89.9%	100%	88.1%	89.2%	95.1%	–	95.4%	106%	98.1%	97.6%	98.6%	92.5	–	112
COc1ccccc1-n1c(-c2sc(NC(C)=O)nc2C)n[nH]c1=S	106%	67.6	101	70.1%	130%	108%	81%	–	92.9%	–	108%	109	106%	109%	106%	106%	135%	121	97.3	79.5
Cc1c(O)c(=O)ccn1C1CCC(CC2CCC(n3ccc(=O)c(O)c3C)CC2)CC1 (stereo not drawn)	66.8%	10.2	41.5	38.6%	50.1%	35.7%	25.2%	50.9%	25.7%	–	33.5%	54.5	32.2%	49.9%	32.5%	83%	28.3%	21.9	–	41.8
O=C(O)c1ccc(-n2cc(CNc3ccc(Oc4ccccc4)cc3)c(-c3ccccc3)n2)cc1	88.5%	85.1	93.4	76.6%	90.1%	87.4%	86.4%	83.2%	-4.16% (active)	73%	92.3%	98.9	81.4%	112%	86.4%	90.1%	86.9%	105	–	–
CN(C)c1ncnc2c1nnn2C1OC(CO)C(O)C1O (stereo not drawn)	-17.2% (active)	39.9	18.7	8.73% (active)	-2.87% (active)	5.56% (active)	7.19% (active)	22.3%	8.29% (active)	-4.55% (active)	8.85% (active)	26.8	23.4%	4.66% (active)	3.79% (active)	15.3%	-18.8% (active)	19.8	–	–
O=C1CCn2c1c(O)c1ccccc1c2=O	126%	94	108	96.5%	107%	111%	86.3%	–	106%	–	103%	114	104%	103%	116%	103%	118%	93.6	99.6	95.1
COc1ccc(-c2cc(-c3ccccc3)nc(SCCCCCCC(=O)NO)n2)cc1	78%	74.2	79.6	34.3%	45.9%	45.4%	39.6%	48.7%	14.4%	–	43.7%	58.2	76.6%	61.2%	32.2%	9.46% (active)	67.8%	54	–	21.1
Nc1cc(Br)c(-c2nn3c(CCC(=O)c4nc5ccccc5[nH]4)nnc3s2)c(Br)c1	100%	95.5	97.7	71.1%	117%	99.8%	95.4%	65.6%	84.9%	85.1%	96.5%	–	–	113%	101%	–	105%	90	–	88.1
CC(=O)N[C@H](C(=O)N[C@@H](CCCNC(=N)N)C(=O)N[C@@H](CCCCN)C(=O)N[C@@H](CCCNC(=N)N)C(=O)N[C@]1(C)CCC/C=C\CCC[C@@](C)(C(=O)N[C@@H](CC(C)C)C(=O)N[C@@H](CC(C)C)C(=O)N[C@@H](CCC(N)=O)C(=O)N[C@@H](CCC(=O)O)C(=O)N[C@@H](CCCNC(=N)N)C(=O)N[C@@H](CCC(=O)O)C(=O)N[C@@H](CC(C)C)C(=O)N[C@H](C(=O)N[C@@H](CCC(=O)O)C(N)=O)C(C)C)NC(=O)[C@H](CCCNC(=N)N)NC(=O)[C@H](CC(C)C)NC1=O)C(C)C	101%	101	103	114%	96.2%	109%	98.9%	116%	105%	104%	104%	–	107%	108%	110%	109%	109%	119	–	104
COc1cc(C2CC(c3cc(Cl)c(C)cc3O)=NN2c2ccc(S(N)(=O)=O)cc2)cc(OC)c1OC (stereo not drawn)	37.7%	16.9	13.7	4.12% (active)	15.3%	3.29% (active)	11.4%	43.3%	–	11.9%	34.4%	19.4	33.1%	14.5%	3.35% (active)	3.9% (active)	20.7%	30.3	–	–
CC(C)(C)OC(=O)N1CCc2c(sc3ncnc(N/N=C/c4ccccc4Br)c23)C1	91.7%	52.2	78.7	32.7%	79.6%	42.4%	54.4%	84.7%	21.2%	–	71.6%	78.3	72.9%	114%	68.6%	71.6%	62.9%	98.7	–	39.4
Cc1noc(C)c1CSc1ccccc1C(=O)N1CCN(c2cccc(C(F)(F)F)c2)CC1	85.1%	66.7	80.2	67.5%	91.3%	84.9%	68.8%	77.5%	67.6%	54.3%	94.2%	–	67%	75.3%	83.7%	72.3%	82.1%	90.4	–	39
